# Measurements reported in PubChem BioAssay (Tox21).
# Values joined by “and” are separate entries in the source; they are usually repeats but may differ in a detail not shown here. Equal entries are not always repeated. Inconclusive results are not listed. Where a call stands in place of a potency, no number is given. The source holds several records for some structures; these can differ, active in one and inactive in another. Active and inactive are the calls of the source. Calls come from the whole dose curve; as a rule, active = well fitted cell-killing curve with a large enough effect in the repeat runs; inconclusive = weak or mixed curves; inactive = flat fitted curve, though single readings scatter.
# Test: qHTS RealTime-Glo MT Cell Viability Assay in HepG2 cells - 8 hour (AID 1224873); note: nearly all actives have a fitted effect of over 55% in size
# Settings: RealTime-Glo luminescence; series mostly up to 76.8 µM
# Source text: National Center for Advancing Translational Sciences [NCATS]
# NIH Chemical Genomics Center [NCGC]
# U.S. Environmental Protection Agency [EPA]
# National Institutes of Environmental Health Sciences [NIEHS]
# National Toxicology Program [NTP]
# U.S. Food and Drug Administration [FDA]
# Measure of cell viability is critical in the cell-base assay. Analysis of cell viability is necessary for the characterization of cell responses to cytotoxic drugs and environmental stress. A RealTime-Glo MT Cell Viability Assay to monitor cell viability in real time of continues cell culture during 40 hours of compound treatment was used to screen Tox21 10K library compounds in HepG2 cells. The RealTime-Glo MT Cell Viability Assay is a nonlytic, homogeneous, bioluminescent method to measure cell viability in real time using a simple, plate-based method. The assay involves adding NanoLuc luciferase and a cell-permeant prosubstrate to cells in culture. Viable cells reduce the proprietary prosubstrate to generate a substrate for NanoLuc luciferase. This substrate diffuses from cells into the surrounding culture medium, where it is rapidly used by the NanoLuc Enzyme to produce a luminescent signal. The signal correlates with the number of viable cells, making the assay well suited for cytotoxicity studies.
# Tox21 Assay Protocol Summary:
# The mixture of HepG2 cell suspension and reagents were dispensed at 600cells/6 ul/well in 1536-well tissue culture treated black solid bottom plates using a Multidrop dispenser. After the assay plates were incubated at a 37 C/5% CO2 incubator for 5 hours, 23 nL of compounds dissolved in DMSO, positive and negative controls was transferred to the assay plate by a pintool work station. The plates were incubated at 37 C for 40 hours. The luminescence intensity were measured at 0h, 8h, 16h, 24h, 32h and 40h time points using ViewLux plate reader during compound treatment.
# Potency is the fitted concentration of half-maximal effect.
row,Structure (SMILES),Potency
1,CC(=O)[O][Hg][c]1ccccc1,1.93 µM (active) and 1.74 µM (active) and 1.07 µM (active)
2,CCNc1nc(Cl)nc(NCC)n1,inactive
3,CCCCn1cc[n+](C)c1,inactive
4,CCCC[n+]1cccc(C)c1,inactive
5,CCCCCCn1cc[n+](C)c1,inactive
6,O=C(O)C(Cl)(Cl)Cl,inactive
7,COP(=O)(OC)C(O)C(Cl)(Cl)Cl (stereo not given),inactive
8,Cc1cc(-c2ccc(N)c(C)c2)ccc1N,inactive
9,CCC[N+]1(C)CCCC1,inactive
10,CCn1cc[n+](C)c1C,inactive
11,C=CCOC(Cn1ccnc1)c1ccc(Cl)cc1Cl (stereo not given),inactive
12,CCCCCC[n+]1ccccc1,inactive
13,Nc1ccc(Cl)cc1,inactive
14,Cc1cc(Cl)ccc1N,inactive
15,CCCC[n+]1ccccc1,inactive
16,COCC(=O)N(c1c(C)cccc1C)C(C)C(=O)OC (stereo not given),inactive
17,C1CCC(NC2CCCCC2)CC1,inactive
18,OCCOc1ccccc1,inactive
19,CCCCCCCCCCCCn1cc[n+](C)c1,49.4 µM (active) and inactive
20,Oc1ccccc1-c1ccccc1,inactive

row,Structure (SMILES),Potency
1,Oc1cccc2cccnc12,inactive
2,CCCC[N+]1(C)CCCCC1,inactive
3,CCCC[n+]1ccccc1C,inactive
4,COc1ccc(N)cc1,inactive
5,Nc1ccc(-c2ccc(N)cc2)cc1,inactive
6,CCC(=O)C(CC(C)N(C)C)(c1ccccc1)c1ccccc1 (stereo not given),inactive
7,CCCCCCCCCCCCCC[P+](CCCCCC)(CCCCCC)CCCCCC,17.5 µM (active) and 19.7 µM (active) and inactive
8,O=P1(N(CCCl)CCCl)NCCCO1 (stereo not given),inactive
9,C[N+](C)(C)Cc1ccccc1,inactive
10,CCC[N+]1(C)CCCCC1,inactive
11,Nc1ccccc1,inactive
12,CC(=O)O,inactive
13,CCCCCCCCCCCCCCCCn1cc[n+](C)c1,inactive and 49.1 µM (active)
14,CCCC[N+]1(C)CCCC1,inactive
15,COP(=O)(OC)OC=C(Cl)Cl,inactive
16,O=C(O)COc1ccc(Cl)cc1Cl,inactive
17,CCCC[n+]1ccc(C)cc1,inactive
18,O=c1nc(O)n(Cl)c(=O)n1Cl,inactive
19,C[C@]12CCC(=O)C=C1CC[C@@H]1[C@@H]2CC[C@]2(C)C(=O)CC[C@@H]12,inactive
20,O=C(O)c1ccccc1O,inactive
